Growth inhibition data for 8 compounds are collected here from PubChem BioAssay (NCI).

This experiment can be described thus: NCI Yeast Anticancer Drug Screen. Data for the rad52 strain (AID 147).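 Note: 0% = growth of vehicle-treated control cultures.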 Particulars: S. cerevisiae rad52 mutant growth inhibition, stronger effect = higher value. The method, then:
Growth inhibition of yeast strains with defined genetic alterations is measured as a screen for potential anti-cancer activity. Selected strains with alterations in DNA damage repair or cell cycle control were exposed to compounds and growth inhibition was measured relative to vehicle treated controls. The strain used in this assay is rad52

SMILES strings stand for the structures. This is part of a sample that, as a whole, favours compounds with a hit. Of some 79,000 tested, about 15% had one in any assay. Values without a mark were called inactive. Activity calls are given as the source filed them. Cut-off read from the data, not from the text of the source: active = growth inhibition above about 70%; inactive = the rest.

As to `O=C(NNc1ccccc1)C(CCCCNS(=O)(=O)Cc1ccccc1)NS(=O)(=O)Cc1ccccc1` (stereo not given), the growth inhibition is, setting by setting: (at 1.2 µM) 3%; (at 3.7 µM) 9%; (at 11.0 µM) 29%; (at 33.0 µM) 46%; (at 100.0 µM) 72% (active).

Turning to `O=C(/C(=C/c1ccc(O)cc1)c1ccccc1)c1ccccc1`, the growth inhibition is -52% (at 1.2 µM); -55% (at 3.7 µM); -14% (at 11.0 µM); 99% (active) (at 33.0 µM); 93% (active) (at 100.0 µM).

As for `CCCCCCCCCC(=O)N(CCC)CCC`, the growth inhibition is -11% (at 1.2 µM); -15% (at 3.7 µM); -19% (at 11.0 µM); 42% (at 33.0 µM); 96% (active) (at 100.0 µM).

As to `CCOC(=O)CC1(C)/C(=N\Nc2ccc([N+](=O)[O-])cc2[N+](=O)[O-])CCC2C1CCC1(C)C(C(C)CCCC(C)C)CCC21` (stereo not given), the growth inhibition (at 1.2 µM) was 0%; the growth inhibition (at 3.7 µM) was 0%; the growth inhibition (at 11.0 µM) was 0%; the growth inhibition (at 33.0 µM) is 1%; the growth inhibition (at 100.0 µM) was -2%.

On to `O=C(Cc1ccccc1)NNc1nc(NNC(=O)c2ccncc2)nc(Nc2ccc([N+](=O)[O-])cc2)n1`, for which the growth inhibition was 23% (at 1.2 µM); 29% (at 3.7 µM); 68% (at 11.0 µM); 59% (at 33.0 µM); 54% (at 100.0 µM).

Turning to `CCN(CC)CCNc1ccc2nc(C)n3c4ccc(O)cc4c(=O)c1c23`, the growth inhibition is, setting by setting: (at 1.2 µM) 40%; (at 3.7 µM) 74% (active); (at 11.0 µM) 89% (active); (at 33.0 µM) 91% (active); (at 100.0 µM) 93% (active).

In the case of `CC1C(c2ccccc2)SC(=N)N1C` (stereo not given), the growth inhibition is, setting by setting: (at 1.2 µM) -1%; (at 3.7 µM) -3%; (at 11.0 µM) -2%; (at 33.0 µM) -1%; (at 100.0 µM) -4%.

With `O=C1c2ccccc2C(=O)c2sc(Nc3ccccc3Cl)nc21`, the growth inhibition by setting is: (at 1.2 µM) -11%; (at 3.7 µM) 42%; (at 11.0 µM) 90% (active); (at 33.0 µM) 99% (active); (at 100.0 µM) 98% (active).
